# FMDV RLuc = antivirals against foot and mouth disease virus replicon. FMDV replicon cells, Renilla luciferase signal. Potency, µM (doses to about 57.5 µM), inactives show top-dose activity change, negative = inhibition, actives largely listed as inhibitors. actives 0.32% (n = 120,000). AID 1745857; note: nearly all actives have a fitted effect of over 55% in size
# FMDV FLuc = antivirals against foot and mouth disease virus; Potency, µM (titrated, usually from 57.5 µM), for the others: at the top dose activity change, negative = inhibition, usual class: inhibitors; AID 1745856; actives 0.23% (n = 120,000); FMDV antiviral cell assay, firefly luciferase signal; note: nearly all actives have a fitted effect of over 60% in size
# * hit, by the source's call; ? = inconclusive. In the library only some 0.51% were active in any assay of this set; here they are far more common. Calls come from the whole dose curve. % is set by controls: 0 for no effect and ±100 for the full control effect; potency is the fitted concentration of half-maximal effect.
SMILES,FMDV RLuc,FMDV FLuc
CN(Cc1ccccc1)Cc1nc2c(c(=O)n(C)c(=O)n2C)n1CCc1ccccc1,5%,-14%
O=C(CN1CCN(CC(=O)NC2CCCCC2)CC1)Nc1ccc(Cl)c(C(F)(F)F)c1,-22%,-20%
O=C(Nc1ccccc1F)c1ncoc1-c1cccc(Cl)c1,33%,58%
CCOc1cc(C2CC(=O)Nc3c(-c4ccc(OC)cc4)csc32)ccc1OCC(N)=O (configuration not stated),8.9µM*,13µM*
CCn1cc(C(=O)Cn2c(C)nc3ccccc32)c2ccccc21,8.9µM*,?
CC(C)=CC(=O)Nc1ccc(OC2CCCC2)cc1,10%,0%
COc1ccc(C(=O)Nc2ccc(S(=O)(=O)N(Cc3ccccc3)c3ccccc3)cc2)cc1,5µM*,5µM*
CCCNc1ncnc2onc(-c3ccc(C)cc3)c12,15%,8%
O=C(c1ccc(N2CCCN(Cc3ccccc3)C2=O)cc1)N1CCN(c2ccccc2)CC1,-14%,?
c1ccc(Nc2c3c(nc4ccccc24)CCC3)cc1,-24%,-12%
COc1ccc(C(=O)/C=C/c2ccccc2OCC#N)c2ccccc12,25µM*,?
C[C@H]1O[C@@H](O[C@H]2[C@@H](O)C[C@H](O[C@H]3[C@@H](O)C[C@H](O[C@H]4CC[C@@]5(C)[C@H](CC[C@@H]6[C@@H]5CC[C@]5(C)[C@@H](C7=CC(=O)OC7)CC[C@]65O)C4)O[C@@H]3C)O[C@@H]2C)C[C@H](O)[C@@H]1O,-74%,?
O=C(/C=C/N1CCC(Cc2ccccc2)CC1)C(F)(F)F,?,-16%
Cc1cc2oc(C(=O)NCC(c3cccs3)N3CCCC3)cc(=O)c2cc1Cl (configuration not stated),-10%,-26%
CCCCCCC[N+](CC)(CC)CCCCc1ccc(Cl)cc1,7.9µM*,?
Cn1nc(CC(=O)NCc2ccc(F)cc2)c2ccccc2c1=O,?,-29%
CCCNC(=O)c1cccc(NC(=O)CCc2ccccc2)c1,61%,38%
Cc1c(N)cccc1-c1nc2cc(C(C)C)ccc2o1,-10%,23%
Cc1ccccc1-n1c(/C=C/c2c(C)n(C)c3ccccc23)nc2ccccc2c1=O,-12%,2%
Cc1cc(N2CCN(C(C(=O)O)c3c[nH]c4ccc(Cl)cc34)CC2)nc2ccccc12 (configuration not stated),-12%,-9%
CNc1c(NC(=O)C2CC(=O)N(c3ccc(C)cc3)C2)c(=O)oc2ccccc12 (configuration not stated),11%,16%
Oc1c(Br)cc(Cl)cc1Cc1cc(Cl)cc(Br)c1O,3.5µM*,?
CC1OC(OC2CCC3(C=O)[C@H]4CCC5(C)C(C6=CC(=O)OC6)CCC5(O)[C@@H]4CCC3(O)C2)CC2OC(C)(C)OC12 (some centres not stated),1.3µM*,1µM*
COC1CC(OC2CCC3(/C=N/O)[C@H]4CCC5(C)C(C6=CC(=O)OC6)CCC5(O)[C@@H]4CCC3(O)C2)OC(C)C1O (some centres not stated),0.35µM*,?
CS(=O)(=O)N1CCc2cc(C(=O)c3cc4cc(Br)ccc4o3)ccc21,2%,20µM*
SMILES,FMDV RLuc,FMDV FLuc
O=C(COC(=O)c1ccccc1-c1ccc(C(F)(F)F)cc1)c1ccc([N+](=O)[O-])cc1,-19%,-15%
Ic1cc2c(-c3ccccc3)c(-c3ccccc3)[nH]c2c2ccccc12,0%,0%
Cc1cc(-c2cc(C(=O)O)c3ccccc3n2)cc(C)c1C,?,66%
CCCSc1ncc(Cl)c(C(=O)N(Cc2ccc(Cl)cc2)Cc2ccco2)n1,0%,-1%
Cc1ccc(F)cc1S(=O)(=O)N(Cc1cc(CN2CCOCC2)cs1)c1ccc(F)cc1,10%,8%
CCN(Cc1nnc(-c2ccc(Br)s2)o1)C1CC1,10%,33%
CCOc1ccccc1NC(=O)C(=O)c1c[nH]c2c(CC)cccc12,14%,0%
COc1ccc(/C=C(/C#N)c2nc3ccccc3[nH]2)cc1,213%,145%
CC(O)c1ccc(-c2ccc(CNC3CCCC3)o2)cc1 (configuration not stated),-4%,20%
O=C(CSc1nncn1-c1ccccc1)Nc1cccc(S(=O)(=O)N2CCCCC2)c1,18%,15%
CCN(CC)C(=S)SC(C(=O)c1ccccc1)c1ccccc1 (configuration not stated),12%,9%
O=C1CC(c2ccccc2O)Cc2nc(N3CCN(c4cccc(C(F)(F)F)c4)CC3)ncc21 (configuration not stated),4µM*,8.9µM*
O=C(O)c1cc(NCc2ccccc2OCc2ccccc2)ccc1N1CCOCC1,35%,6%
O=C(CSc1nc(=O)n(Cc2cccnc2)c2c1CCC2)Nc1cccc(Cl)c1,19%,-3%
COc1ccc2[nH]c(C)c(CC(=O)O)c2c1,-2%,0%
O=c1cc(CSc2nnc(NC3CC3)s2)c2ccc(O)cc2o1,46%,81%
N#CC1=C(SCc2ccc(Cl)cc2)NC(=O)C(C#N)C12CCCC2 (configuration not stated),10µM*,?
CCS(=O)(=O)N1CCc2ccc(NC(=O)Nc3ccc(C)c(C)c3)cc21,4.5µM*,?
O=C(O)c1ccc(-c2ccccc2)o1,-9%,15%
Cc1ccc2c(CN3CCN(C(=O)c4cccc(F)c4)CC3)cc(=O)oc2c1,1%,17%
O=C(NCc1ccncc1)c1ccc(C2CCCCC2)cc1,3.5µM*,?
Cc1cc(N2CCOCC2)nc(Nc2ccc(NC(=O)CCc3ccccc3)cc2)n1,4µM*,5µM*
NCC1CCN(CCc2ccc(F)cc2)CC1,-9%,-9%
Brc1ccc(OCc2ccccc2)c(CNCC2CCNCC2)c1,-26%,-25%
O=C(Nc1cccc(S(=O)(=O)N2CCCCC2)c1)c1ccc(OCc2cn3ccccc3n2)cc1,0%,0%
SMILES,FMDV RLuc,FMDV FLuc
COc1cccc(NC(=O)c2cc3cc(OC)ccc3n2C)c1,7%,44%
CCOc1ccccc1NC(=O)CN(C)S(=O)(=O)c1ccc2nc(C)sc2c1,32µM*,?
O=C(Nc1ccccc1)C(c1ccccc1)N1CCN(C(=O)C2CC2)CC1 (configuration not stated),-6%,7%
O=C(NCc1ccccn1)c1ccc(C2CCCCC2)cc1,8%,0%
COc1ccc(-c2csc3ncnc(N4CCN(Cc5ccccc5)CC4)c23)cc1,-7%,15%
CC(C)CCn1c(C2CC(=O)N(Cc3ccc(F)cc3)C2)nc2ccccc21 (configuration not stated),18µM*,18µM*
Cc1ccccc1C(=O)NC12CC3CC(CC(C3)C1)C2,37%,21%
CCCn1c(-n2nc(C)cc2C)nc2c1c(=O)n(CCc1ccccc1)c(=O)n2C,?,-24%
CS(=O)(=O)N1CCCc2cc(C(=O)c3cc4ccccc4o3)ccc21,?,-17%
CC(Sc1nc(Cl)nc2nc[nH]c12)C(=O)N1CCN(c2ccccc2)CC1 (configuration not stated),-7%,-14%
COc1cc(C=C2CCC/C(=C\c3ccc(O)c(OC)c3)C2=O)ccc1O,?,22µM*
COc1ccccc1CNC(=O)c1c(O)nc2c(C)cccn2c1=O,35µM*,?
Nc1nccnc1C(=O)NCC(O)c1ccc(F)cc1F (configuration not stated),-6%,0%
O=C(O)c1cc(-c2ccco2)nc2c(Cl)cccc12,-20%,-12%
Clc1cccc(Nc2nc3nonc3nc2N2CCCCC2)c1,6.3µM*,?
Cn1c(=O)c2c(nc(NCCCCO)n2Cc2ccccc2Cl)n(C)c1=O,-9%,-6%
C=C(C)COc1ccc2c(C)c(CC(=O)NCCc3ccc(S(N)(=O)=O)cc3)c(=O)oc2c1,3.5µM*,4µM*
Cc1cccc(-c2noc(-c3ccc(N4CCCC4)c([N+](=O)[O-])c3)n2)c1,7%,8.9µM*
O=C(Nc1ccc(C23CC4CC(CC(C4)C2)C3)cc1)c1cccc(Cl)c1,-2%,0.35µM*
COc1ccc2[nH]c(C)c(CCNCc3cccc(F)c3)c2c1,36%,4%

# Source: PubChem (National Center for Advancing Translational Sciences (NCATS))
